Screening results deposited in PubChem by National Center for Advancing Translational Sciences (NCATS).
KDM4E inh = JMJD2E (human) inhibition. B2RXH2. JMJD2E catalytic domain, FDH-coupled NADH fluorescence (FDH is formaldehyde dehydrogenase). Potency, µM (titrated, usually from 57.1 µM), without a hit: at the top dose activity change, negative = inhibition, most hits filed as inhibitors. hit rate 1.6% among 230,000; active = well fitted inhibition curve with a large enough effect, not every such curve was filed as active; inconclusive = small, poorly fitted or top-dose-only effect, or another doubt; inactive = no such curve, though single readings can be large or run the other way;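 also: 0% = wells with enzyme and -100% = buffer wells without enzyme; nearly all actives have a fitted effect of over 50% in size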
Target sequence (B2RXH2 1-337 limits assumed): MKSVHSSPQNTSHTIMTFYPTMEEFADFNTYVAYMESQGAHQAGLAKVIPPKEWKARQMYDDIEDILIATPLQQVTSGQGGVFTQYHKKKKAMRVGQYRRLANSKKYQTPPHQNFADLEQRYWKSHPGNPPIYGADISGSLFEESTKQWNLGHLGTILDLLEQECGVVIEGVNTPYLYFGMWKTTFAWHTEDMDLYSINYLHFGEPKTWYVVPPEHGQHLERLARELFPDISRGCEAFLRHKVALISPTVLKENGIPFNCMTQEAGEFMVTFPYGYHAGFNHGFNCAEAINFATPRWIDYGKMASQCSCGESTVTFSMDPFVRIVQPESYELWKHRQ
Sfp PPTase inh = Sfp phosphopantetheinyl transferase inhibition. Q9F4F7. Biochemical Sfp PPTase activity, qHTS. Potency, µM, inactives show largest response in the series, negative = inhibition, actives largely listed as inhibitors. hit rate 3.5% among 310,000;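 also: the enzyme is Sfp with the accession as filed and its product quenches rhodamine fluorescence; 0% = enzyme reaction without inhibitor and -100% = no enzyme wells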
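Fluorescence-quenching assay with 15 nM Sfp, 5 uM rhodamine-CoA and 12.5 uM BHQ-2-labelled ybbR peptide in pH 7.6 Hepes/MgCl2 buffer. Enzyme was pre-incubated with compound for 15 min at room temperature. Rate was taken from the 30-min fluorescence change (525/598 nm).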
KAT2A inh = blocks human GCN5L2 histone acetyltransferase | Q92830 | GCN5L2 HAT assay, ThioGlo1 CoA-SH fluorescence | Potency, µM (doses to about 58.9 µM), inactives show at the highest dose activity change, negative = inhibition, usual class: inhibitors | hit rate 0.21% among 390,000; also: % is scaled to controls: 0 for no effect and ±100 for the full control effect
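GCN5L2 (20 nM) in 50mM HEPES pH 7.5, 0.1mM EDTA, 0.01% Tween-20 preincubated 15 min with compounds at room temperature. Reaction started with H3(1-25) 75uM, acetyl-CoA 70uM, ThioGlo1 50uM; CoA-thiol fluorescence (Ex340/Em540) read at 0 and 20 min.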
Epigenetic reg = epigenetic control regulation, reporter derepression; murine LDR cells, GFP reporter derepression, 30 h; hit rate 0.2% among 280,000; Potency, µM (series often up to 53.9 µM), for inactives: at the highest dose GFP activation, actives largely listed as activators; AID 1865; also: % of control where 0% means no effect; nearly all actives have a fitted effect of over 60% in size
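Reporter derepression read as number of fluorescent GFP-positive objects, 20-120 um in size, counted by laser-scanning cytometer. Mouse LDR line with an epigenetically silenced CMV-GFP locus; compound incubation 30 h, 37 C.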
IMPase Li cell = IMPase inhibition in cells with lithium potentiation | CHO-M1 cells, IP1 TR-FRET (IP-One), carbachol + lithium | Potency, µM (titrated, usually from 59.4 µM), inactives show at the highest dose activity, negative = IMPase inhibition, hits mostly inhibitors | hit rate 0.35% among 210,000 | AID 1457;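 also: IP1 builds up when IMPase is blocked and the TR-FRET signal falls; plate controls were basal vehicle for no effect and high inhibitor control for full effect; nearly all actives have a fitted effect of over 50% in size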
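Concentration–response in CHO-M1 cells, lithium-potentiated; 30 min at 37C. IP1 detected by competitive TR-FRET after 10 min lysis at RT. Hill-fitted AC50.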
NPSR antagonist = blocks cAMP signaling of the human neuropeptide S receptor; Q6W5P4; CHO-NPSR cells, cAMP TR-FRET, antagonist mode; Potency, µM (top dose mostly 38.3 µM), for the others: top-dose activity change, negative = inhibition, most hits filed as inhibitors; hit rate 1% among 220,000; also: % is scaled to controls: 0 for no effect and ±100 for the full control effect; nearly all actives have a fitted effect of over 50% in size
Target sequence (Q6W5P4 whole entry, looked up): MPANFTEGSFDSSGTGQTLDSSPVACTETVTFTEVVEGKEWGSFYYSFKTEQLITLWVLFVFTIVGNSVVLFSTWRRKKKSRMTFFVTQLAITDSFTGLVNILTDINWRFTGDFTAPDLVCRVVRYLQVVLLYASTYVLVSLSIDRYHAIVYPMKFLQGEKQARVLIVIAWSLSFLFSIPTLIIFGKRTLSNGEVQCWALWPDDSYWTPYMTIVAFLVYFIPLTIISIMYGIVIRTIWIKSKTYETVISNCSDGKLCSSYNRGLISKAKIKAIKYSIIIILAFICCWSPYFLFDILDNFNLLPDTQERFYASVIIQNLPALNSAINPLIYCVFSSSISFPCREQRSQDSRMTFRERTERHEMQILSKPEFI
Active calls of the source: *; ? = inconclusive; · = not tested or not shown; ! = not active in a repeat; [ ] = another dose, or the depositor's remark. Only some compounds are listed: those with a hit (about 3.6% of all), similar ones and a draw of the others. Unless noted, calls follow the shape of the dose curve; as a rule, active = well fitted curve in the direction sought with a large enough effect; inconclusive = small, poorly fitted or top-dose-only effect, or another doubt; inactive = no such curve, though single readings can be large; an effect the other way counts as inactive or inconclusive. Potency is read from the fitted curve at half-maximal effect.

SMILES	KDM4E inh	Sfp PPTase inh	KAT2A inh	Epigenetic reg	IMPase Li cell	NPSR antagonist
CC1=NN(C(N)=S)C(=O)C1N=Nc1cccc(C(=O)O)c1 (centres undefined)	·	45µM*	0%	·	·	·
CC1=C(C(=O)N2CCOCC2)C(c2ccc(C)cc2)NC(=S)N1 (centres undefined)	-2%	50µM*	0%	2%	·	-28%[46.1 µM]
C=CCC1(O)C=CCC2C3C4C(OC(C)(C)C)C2C1C34 (centres undefined)	·	4%	·	2%[10.1 µM]	·	·
Cc1nc(SCc2ccc(F)cc2)c2oc3ccccc3c2n1	-12%	1%	-1%	2%	·	?
C/C(CC1CC(C)(C)OC1=O)=N\NC(N)=S (centres undefined)	?	35µM*	-6%	-3%	·	22%
CCOC(=O)N1CCN(C(=O)c2ccc(CS(=O)(=O)c3ccccc3OC)o2)CC1	1%	79µM*	-10%	-2%	1%[38.3 µM]	-3%[46.1 µM]
CCOc1cc(/C=N/Nc2nc(=O)[nH]nc2C)ccc1O	4%	71µM*	-16%	-3%	9%	-18%
COc1ccc(C2CC(c3ccccc3)Oc3ccc(C(C)(C)C)cc32)cc1 (centres undefined)	·	-10%	·	·	·	·
Cc1nc2ncccn2c1-c1csc(NCc2ccco2)n1	7%	8.9µM*	-3%	1%	25%	-13%[46.1 µM]
CCOC(=O)CSc1cn2c(n1)CCC2	0%	40µM*	2%	0%	1%	7%[46.1 µM]
Cc1ccc(C(=O)NC(=S)NNC(=O)c2ccccc2[N+](=O)[O-])cc1	?	45µM*	-6%	-1%	-1%	-6%[46.1 µM]
COc1cc(OC)c(NC(=O)c2noc3c2CSc2ccccc2-3)cc1Cl	·	·	-9%	3%	·	·
COc1ccc(CCN(C)CCc2ccc(OC)c(OC)c2)cc1OC	3%	16%	-1%	0%	18%	6%[46.1 µM]
CC(C)c1ccc(OCCCCCN2CCOCC2)cc1	·	?	27%	·	·	·
CCCCCCCCS(=O)c1sc2nc(C)cc(C)c2c1N (centres undefined)	?	45µM*	-16%	-2%	41%[38.3 µM]	-6%[46.1 µM]
N[C@H](Cn1ccc(=O)n(Cc2ccccc2C(=O)O)c1=O)C(=O)O	-10%	71µM*	-10%	6%	10%	·
C/C(=N\NC(=S)Nc1ccc(C(C)C)cc1)c1ccc2c(c1)OCO2	?	0%	1%	0%	16%	-13%
CC1CCN(S(=O)(=O)c2ccc3c(c2)N(CC(=O)O)C(=O)CO3)CC1	·	·	-6%	-1%	·	·
COC(=O)C1=C(C)N(C)C(=O)NC1c1cc2c(cc1[N+](=O)[O-])OCO2 (centres undefined)	?	14µM*	-5%	0%	5%	-2%
C=CCSc1nc2sc3c(c2c(=O)n1CC)CCc1ccccc1-3	?	1.8µM*	-30%	5%	7%[38.3 µM]	-29%[46.1 µM]
CC(C)(C)OC(=O)COc1cc(O)c2c(=O)cc(-c3ccccc3)oc2c1	-14%	6%	-15%	0%	·	-28%[46.1 µM]
COc1ccc2[nH]c(C)c(CN3CCCCC3)c(=O)c2c1	?	15%	-3%	-1%	27%[38.3 µM]	-7%[46.1 µM]
O=C(Nc1cccc(C(F)(F)F)c1)Nc1cc(Cl)ccc1C(=O)O	·	10%	22µM*	·	·	·
CCC/C=C1/CCCOC(C(=O)NCc2ccc(C)o2)(C(F)(F)F)C1 (centres undefined)	·	56µM*	-19%	·	·	·
COC(=O)c1ccc(OC(=O)/C=C/c2ccco2)cc1	·	-1%	-8%	·	·	·
SMILES	KDM4E inh	Sfp PPTase inh	KAT2A inh	Epigenetic reg	IMPase Li cell	NPSR antagonist
CC(=O)OC[C@@H]1O[C@H](C/C=N\OC[C@@H](O)COCc2ccco2)C=C[C@@H]1OC(C)=O	·	14%	·	0%[10.1 µM]	·	·
Cc1c(CBr)[n+](=O)c2c(n1[O-])C(Br)CCC2Br (centres undefined)	28µM*	11µM*	-24%	-2%	·	17%
Cc1cc(C)c(S(=O)(=O)ON2C(=O)c3ccccc3C2=O)cc1C	?	20µM*	-25%	?	9%[38.3 µM]	-10%[46.1 µM]
COc1cc2c(cc1OC)C1O[C@](CCCCN3C(=O)c4ccccc4C3=O)(C2)OC2=C1C(=O)OC1(CCCCC1)C2	·	-13%	-1%[12.7 µM]	·	·	·
CC[N+](CC)(CC)CCOc1ccc(/C=C/c2ccccc2)cc1	·	-15%	-23%	1%	24%	·
Cc1cccc(OCc2cc(=O)n3c4c(sc3n2)CCCC4)c1C	·	·	-3%	-8%	·	·
CCC(C(=O)NCc1cc(OC)ccc1OC)n1nc(C)c2sc3ccccc3c2c1=O (centres undefined)	·	·	-8%	-3%	·	·
CC(C)(C)NC(=S)N/N=C\c1ccc(-c2ccc([N+](=O)[O-])cc2)o1	-2%	32µM*	-4%	13µM*	·	?
C=CCSc1n[nH]c(-c2ccc(OCCC)cc2)n1	-8%	-7%	-22%	-1%	13%[38.3 µM]	-2%[46.1 µM]
CCOc1c(Cl)cc(CNc2ccc(N3CCCC3)cc2)cc1OC	8.9µM*	79µM*	-9%	1%	35%	-6%
O=C(O)c1ccc(N2CC3CC(C2)c2cccc(=O)n2C3)c(NC(=S)Nc2ccc(Br)cc2)c1 (centres undefined)	-11%	56µM*	-12%	0%	1%	-1%
